Assay outcomes deposited in PubChem BioAssay by National Center for Advancing Translational Sciences (NCATS).
This is a sample that favours compounds with a hit; in the whole collection about 1.2% have one here.
aGal spleen mod = inhibits or activates alpha-galactosidase in human spleen homogenate; P06280; Potency, µM (doses to about 80 µM), most hits filed as inhibitors; human spleen homogenate, 4MU-alpha-Gal fluorescence, 40 min; 0.008% of 240,000 active
Target sequence (P06280 32-429 limits assumed): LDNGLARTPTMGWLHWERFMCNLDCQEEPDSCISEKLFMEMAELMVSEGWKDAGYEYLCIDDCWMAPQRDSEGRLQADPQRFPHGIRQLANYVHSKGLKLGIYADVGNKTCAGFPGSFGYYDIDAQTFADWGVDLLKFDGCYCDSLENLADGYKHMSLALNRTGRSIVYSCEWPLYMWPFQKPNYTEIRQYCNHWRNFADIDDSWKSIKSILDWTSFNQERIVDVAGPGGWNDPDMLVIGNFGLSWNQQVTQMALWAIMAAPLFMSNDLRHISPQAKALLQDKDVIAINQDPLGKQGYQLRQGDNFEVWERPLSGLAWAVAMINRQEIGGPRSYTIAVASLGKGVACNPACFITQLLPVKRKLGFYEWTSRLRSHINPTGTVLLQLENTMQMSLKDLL
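Spleen homogenate 1 ug + cpd (titration) + 4-MU-alpha-D-galactopyranoside 1 mM; 37C 40 min; 50 mM citrate/phosphate pH 5.0, 0.01% Tween-20; stop pH 10; fluorescence 365/440; AC50 via Hill.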
ERK EGF block = inhibitors of EGF-stimulated ERK signaling pathway; HEK293-V1b, EGF-stimulated phospho-ERK AlphaScreen; Potency, µM (top dose mostly 11.5 µM), actives largely listed as inhibitors; 0.41% of 130,000 active; AID 1454; also: nearly all actives have a fitted effect of over 55% in size
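Homogeneous cell-based phospho-ERK assay: HEK293/V1b cells in 1% FBS, compound 30 min then EGF 5 min, AlphaScreen luminescence. Activity normalized between DMSO and 25 nM EGF controls; AC50 from Hill modelling.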
HTT aggregate = mutant huntingtin aggregation inhibition; 1.1% of 220,000 active; Potency, µM (titrated, usually from 46.1 µM), most hits filed as inhibitors; PC12 HttQ103-GFP aggregates, Acumen cytometry, 40 h; also: nearly all actives have a fitted effect of over 60% in size
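PC12 cells with ecdysone-inducible HTT exon1 Q103-GFP, induced by 100 nM tebufenozide, given compounds in a concentration series. GFP aggregates (1–25 um, 6 SD above background) counted in lysates by laser-scanning cytometry, 488 nm excitation.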
HTT ATP protect = protects HTT-Q103 PC12 cells, measured by ATP; PC12 HTT-Q103 induced, cytoprotection, ATP luminescence, 40 h; Potency, µM (titrated, usually from 56.4 µM), actives largely listed as activators; 0.14% of 230,000 active; AID 1471; also: nearly all actives have a fitted effect of over 45% in size
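ATP quantification (ATPlite) reports survival of PC12 cells in which tebufenozide, 100 nM final, switches on Htt exon 1 with 103 glutamines linked to GFP; compounds are titrated.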
GLA inh pH 4.5 = blocks human alpha-galactosidase A at pH 4.5; purified enzyme, 4-MU-alpha-Gal fluorescence, pH 4.5; activity change, negative = inhibition, % at 105 µM; P06280; 230,000 tested, under 10 active
Large screens that a line does not name were inactive. Calls follow the shape of the dose curve; as a rule, active = well fitted curve in the direction sought with a large enough effect; inconclusive = small, poorly fitted or top-dose-only effect, or another doubt; inactive = no such curve, though single readings can be large; an effect the other way counts as inactive or inconclusive.

Cc1ccc(-c2noc(CSc3nnc(Cc4ccccc4)n3-c3ccc(Cl)cc3)n2)cc1	HTT aggregate 16µM (no result: ERK EGF block)
CC(C)OC(=O)NCCOC(=O)Nc1cccc(Cl)c1	HTT aggregate 11µM (no result: ERK EGF block)
Cc1ccc2cc(CCNC(=O)c3cc4ccccc4o3)c(=O)[nH]c2c1C	ERK EGF block 32µM, HTT aggregate inconclusive
O=P(CCCCCCCCCP(=O)(c1ccccc1)c1ccccc1)(c1ccccc1)c1ccccc1	HTT aggregate 11.2µM (no result: ERK EGF block)
Cc1ccc(C)c(N(C(=O)Cc2cccs2)C(C(=O)NC2CCCC2)c2ccc(C)o2)c1 (centres undefined)	none (no result: ERK EGF block)
Cc1nn(Cc2ccccc2)c(Cl)c1/C=N/NC(=O)c1cccnc1	none (no result: HTT ATP protect)
CN1Cc2c(N3CCOCC3)nc3sc(C#N)c(N)c3c2CC1(C)C	ERK EGF block inconclusive
CC(=O)c1cccc(NC(=O)COc2cc3oc(=O)c(CC(C)O)c(C)c3cc2Cl)c1 (centres undefined)	ERK EGF block inconclusive, HTT aggregate 3.5µM
NCCNCCN	none (no result: ERK EGF block, HTT aggregate, HTT ATP protect, GLA inh pH 4.5)
S=C([S-])NCCNC(=S)[S-].[Zn+2]	HTT ATP protect inconclusive (no result: ERK EGF block, HTT aggregate, GLA inh pH 4.5)
CCCN1CCC(=O)N(C(CSc2ccc(Br)cc2)CC(C)C)CC1 (centres undefined)	none (no result: ERK EGF block, HTT aggregate, HTT ATP protect, GLA inh pH 4.5)
Cn1c(=O)c(-c2ccc(Cl)cc2)nc2cnc(N3CCNCC3)nc21	none (no result: ERK EGF block, HTT aggregate, GLA inh pH 4.5)
COc1ccc2cc3c(N)nn(C(=O)c4ccc(Cl)c([N+](=O)[O-])c4)c3nc2c1	HTT aggregate 2.82µM
COc1ccc(C2C(C#N)=C(SCC(=O)Nc3ccc(C)cc3)NC3=C2C(=O)CC(C)(C)C3)cc1 (centres undefined)	HTT aggregate 11µM (no result: ERK EGF block)
CN(C1=C(NC(=O)c2ccccc2)C(=O)c2ccccc2C1=O)C1CCS(=O)(=O)C1 (centres undefined)	HTT aggregate 22µM
O=C(CSc1c2c(nc3ccccc13)CCCC2)NCc1ccco1	HTT aggregate 13µM, HTT ATP protect inconclusive
CCOc1ccc(N=c2cc(-c3ccc(OC)cc3)oc3ccccc23)cc1	ERK EGF block inconclusive, HTT aggregate 3.16µM
Cc1ccc(N2CN=c3s/c(=C\c4cccnc4)c(=O)n3C2)cc1	HTT aggregate 10µM (no result: ERK EGF block)
CC[C@H](C)[C@H](NC(=O)[C@H](C)NC(=O)CNC(=O)[C@H](CCCN=C(N)N)NC(=O)[C@H](C)NC(=O)[C@H](CC(C)C)NC(=O)[C@H](CCC(=O)O)NC(=O)[C@H](CC(C)C)NC(=O)[C@H](C)NC(=O)[C@@H](N)CCC(=O)O)C(=O)N[C@@H](Cc1ccccc1)C(=O)N[C@@H](CCC(N)=O)C(=O)N[C@@H](C)C(=O)O	none (no result: ERK EGF block, HTT aggregate, HTT ATP protect, GLA inh pH 4.5)
COCCOc1nc2c(c(=O)n(C)c(=O)n2C)n1Cc1cccc(OC)c1	HTT aggregate 8.91µM (no result: ERK EGF block)
Cc1cccc(NC(=O)c2ccccc2[N+](=O)[O-])n1	none (no result: ERK EGF block)
Cc1ccc(CN2CCc3c(OCc4ccc(F)cc4)cccc3C2=O)cc1	HTT aggregate inconclusive
Cc1c(/C=N/NC(=O)c2cccnc2)c2ccccc2n1Cc1ccccc1	HTT aggregate 10µM
CN(Cc1ccco1)c1ccnc(-c2ccoc2)n1	none (no result: HTT aggregate)
CCCCNS(=O)(=O)c1ccc(S(=O)(=O)NCc2ccncc2)cc1	HTT aggregate 7.9µM (no result: HTT ATP protect)
C/C(=C\C(=O)O)C(=O)Nc1nccs1	HTT aggregate 0.112µM (no result: ERK EGF block)
O=C(/C=C/c1ccccc1)N1CCCC1CO (centres undefined)	HTT ATP protect inconclusive (no result: ERK EGF block, HTT aggregate, GLA inh pH 4.5)
Cc1ccc(Nc2c(-c3ccccn3)nc3cccc(C)n23)cc1	HTT aggregate 7.9µM
CCOC(=O)N1CCN(c2ncnc3c2[nH]c2ccc(OC)cc23)CC1	none (no result: ERK EGF block)
O=C(CCc1nc2ccccc2n1-c1ccccc1)NCCO	none
COc1ccc(C2=NC(c3ccc(Cl)cc3)C(c3ccc(Cl)cc3)N2C(=O)N2CCNC(=O)C2)c(OC(C)C)c1 (centres undefined)	none (no result: ERK EGF block, HTT aggregate, HTT ATP protect, GLA inh pH 4.5)
COc1ccccc1CNCC(O)Cn1c2ccccc2c2ccccc21 (centres undefined)	none
Clc1cccc(NCc2nnc3n2CCCCC3)c1	HTT ATP protect 4µM
CCOc1ccc(/C(O)=C2/C(=O)C(=O)N(c3ncccn3)C2c2ccc(C)cc2)cc1 (centres undefined)	none
CC(=O)OCC(=O)[C@@]1(O)CCC2C3C[C@H](C)C4=CC(=O)C=CC4(C)C3C(O)CC21C (some centres undefined)	none (no result: ERK EGF block)
Cc1ccc(/C=[N+](\[O-])c2ccc(N(C)C)cc2)c2nsnc12	HTT aggregate 11µM
CCOc1cc2[nH]c(=S)n(CCCOC)c(=O)c2cc1OCC	HTT aggregate 3.98µM, HTT ATP protect inconclusive (no result: ERK EGF block)
CC(On1nnc2ccccc21)C(=O)N1CCN(Cc2ccccc2)CC1 (centres undefined)	HTT aggregate inconclusive, HTT ATP protect 0.708µM
Cn1c(=O)c2c(nc(Oc3ccc4ccccc4c3)n2C)n(C)c1=O	HTT aggregate 1.41µM (no result: ERK EGF block)
C[C@@H]1C(=O)CC2C(C)(C)CCC[C@]2(C)[C@@]1(O)CCc1ccoc1 (some centres undefined)	none (no result: HTT aggregate)
C=C1C(=O)C=C2CN(C(=O)c3ccccc3)[C@@](Cc3ccc(F)cc3)(C(=O)OC)[C@@H]12	ERK EGF block 22µM, HTT aggregate 5µM
O=S(=O)(c1ccc(Cl)cc1)N1CCN(Cc2ccc(O)c3ncccc23)CC1	HTT aggregate 5.01µM (no result: HTT ATP protect)
CS(=O)(=O)n1nc(-c2ccc(Cl)cc2)nc1N	none
O=C(CNC(=O)c1ccc(S(=O)(=O)N2CCCC2)cc1)N/N=C/c1ccc(Cl)cc1	none
O=C(NNC(=O)c1ccc2ccccc2c1O)c1ccccc1Cl	HTT aggregate 32µM (no result: ERK EGF block)
CN(N)c1nc(-c2ccccc2)nnc1C(F)(F)F	none (no result: ERK EGF block)
CC(=O)Nc1ccc(NC(=O)CN(c2cc(Cl)ccc2Cl)S(C)(=O)=O)cc1	HTT aggregate 32µM
CN1CCC(=O)N(C(CSc2ccc(Br)cc2)c2ccccc2)CC1 (centres undefined)	none (no result: ERK EGF block, HTT aggregate, HTT ATP protect, GLA inh pH 4.5)
CCNC(=O)[C@@H]1O[C@@H](n2cnc3c(NCc4ccccc4)ncnc32)[C@@H](O)[C@H]1O	none (no result: aGal spleen mod, ERK EGF block, HTT aggregate, GLA inh pH 4.5)
COc1ccc(-c2nnc3n2N=C(c2c(OC)cccc2OC)CS3)cc1OC	none (no result: ERK EGF block, HTT aggregate, HTT ATP protect, GLA inh pH 4.5)
CCCc1ccc(-c2cc(C(=O)NC3=NCCS3)c3ccccc3n2)cc1	HTT aggregate 3.98µM (no result: ERK EGF block)
O=C(COC(=O)CCc1nc2ccccc2n1-c1ccccc1)Nc1ccc(N2CCCCC2)cc1	HTT ATP protect 3.2µM (no result: ERK EGF block)
O=C(Nc1nnc(-c2ccco2)o1)c1ccc([N+](=O)[O-])s1	HTT aggregate 11.2µM
CCn1ccnc1CN1CCc2c([nH]c3ccccc23)C1C(C)(C)C (centres undefined)	ERK EGF block 32µM, HTT aggregate inconclusive
COc1ccccc1Cn1c(=O)c2ccccc2n2c(Sc3ncnc4sccc34)nnc12	HTT aggregate inconclusive, HTT ATP protect 1.6µM (no result: ERK EGF block)
COc1ccc(CNc2ncnc3cc(OC)c(OC)cc23)cc1OC	none
CCn1ccnc1CN1CCc2c([nH]c3ccccc23)C1CC(C)C (centres undefined)	ERK EGF block inconclusive
CC(C)(C)C(=O)Nc1nnc(-c2ccncc2)o1	none
